KB-V1 cytotox – qHTS assay for MDR1-selective chemotherapeutics: Primary screen using the drug-selected MDR subline cells KB-V1; KB-V1 MDR cells viability, CellTiter-Glo, 72 h; Potency, µM (top dose mostly 46.1 µM), actives largely listed as cytotoxic; 400,000 compounds, 3.4% hits; AID 1347076, 2019; further: nearly all actives have a fitted effect of over 60% in size
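qHTS viability screen in drug-selected KB-V1 MDR cells: 72 h compound treatment at 37 degrees C, ATP luminescence end point.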
HT1080 IDH1KD tx – qHTS for induction of synthetic lethality in tumor cells producing 2HG: qHTS for the HT-1080-IDH1KD cell line; AID 686971, 2013; 360,000 compounds, 2% hits; HT-1080 IDH1 knockdown viability, ATP luminescence, 48 h; Potency, µM (top dose mostly 46.1 µM), actives largely listed as cytotoxic
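CellTiter-Glo luminescence after 48 h compound exposure at 37 degrees C of IDH1-knockdown HT-1080 cells in 5% FBS RPMI. %Activity scaled between DMSO wells and cell-free media wells, with curves fitted and assigned curve classes.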
HT1080NT lethal – qHTS for induction of synthetic lethality in tumor cells producing 2HG: qHTS for the HT-1080-NT fibrosarcoma cell line. AID 686970, 2013. HT-1080-NT fibrosarcoma viability, CellTiter-Glo ATP luminescence, 48 h. 360,000 compounds, 1.6% hits. Potency, µM (doses to about 46.1 µM), actives largely listed as cytotoxic;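 further: NT is the 2HG producing partner of a matched IDH1 knockdown line; nearly all actives have a fitted effect of over 55% in size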
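Viability by CellTiter-Glo luminescence after 48 h compound exposure at 37C of HT-1080-NT cells (750/well, RPMI, 5% FBS). % activity scaled between DMSO wells and medium-only wells, then curve-fitted and categorized by curve class.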
IL-1B inflam inh – qHTS for Inhibitors of Inflammasome Signaling: IL-1-beta AlphaLISA Primary Screen; 360,000 compounds, 4.7% hits; THP-1 LPS/ATP IL-1B secretion, AlphaLISA, 16 h; stronger effect = lower value; activity change, % at 57.5 µM; in the data active means activity change below about -50%; inconclusive means mostly about -30% to -49%
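Secreted IL-1B measured by AlphaLISA bead assay after 16 h compound exposure of THP-1 cells; compounds (final up to 57.5 uM) added 1 h before LPS (250 ng/mL) and ATP (1.25 mM) stimulation; lower signal means less secretion.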
KB-3-1 tox – qHTS assay for MDR1-selective chemotherapeutics: Primary screen using the parental adenocarcinoma cell KB-3-1; Potency, µM (highest dose often 46.1 µM), hits mostly cytotoxic; 400,000 compounds, 1.4% hits; KB-3-1 viability, CellTiter-Glo ATP luminescence, 72 h; AID 1347075, 2019; further: nearly all actives have a fitted effect of over 60% in size
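Screening of KB-3-1 cells (DMEM, 10% FBS, phenol-red free) ran from lowest to highest compound concentration; after 72 h at 37 °C viability was read luminescently and curves fitted.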
Hits are given with their value. Shown are actives, neighbours in structure and some others; about 8.8% of the full set was active somewhere. Unless noted, the call rests on the fitted dose curve; in most records, active means well fitted curve in the direction sought with a large enough effect; inconclusive means small, poorly fitted or top-dose-only effect, or another doubt; inactive means no such curve, though single readings can be large; an effect the other way counts as inactive or inconclusive.

For NC(=O)c1ccc(NC(=O)COC(=O)C2CCN(S(=O)(=O)c3cccs3)CC2)cc1 the results were KB-V1 cytotox inactive, HT1080 IDH1KD tx inactive, HT1080NT lethal inactive, IL-1B inflam inh inactive and KB-3-1 tox inactive.
`O=C(c1cccc(C(F)(F)F)c1)N1CCC(O)(CS(=O)(=O)Cc2ccccc2Cl)CC1` gave KB-V1 cytotox 16.4µM, HT1080 IDH1KD tx inactive, HT1080NT lethal inactive, IL-1B inflam inh inactive and KB-3-1 tox inactive.
Oc1ccccc1CN(Cc1ccco1)CC(O)COCc1ccc(Cl)cc1 (stereo not drawn) was read as KB-V1 cytotox inconclusive, HT1080 IDH1KD tx inconclusive, HT1080NT lethal inconclusive, IL-1B inflam inh -99 and KB-3-1 tox inactive.
Nc1nonc1-n1nnc(C(=O)N/N=C/c2cccc(Cl)c2)c1-c1cccs1 was read as KB-V1 cytotox inactive, HT1080 IDH1KD tx inactive, HT1080NT lethal inactive, IL-1B inflam inh inconclusive and KB-3-1 tox inactive.
c1cnc2[nH]ccc2c1 was read as KB-V1 cytotox inactive and KB-3-1 tox inactive.
Screening CC(=O)Nc1ccc(-c2ccnc3c2CC(C(=O)Nc2cccc(C(C)=O)c2)O3)cc1 (stereo not drawn) returned KB-V1 cytotox inactive, HT1080 IDH1KD tx inactive, HT1080NT lethal inactive, IL-1B inflam inh inactive and KB-3-1 tox inactive.
Screening CN1CCN(CCCNC(=O)c2ccc(/C=C3\Sc4ccccc4N(Cc4ccccc4F)C3=O)cc2)CC1 returned KB-V1 cytotox inactive, HT1080 IDH1KD tx inconclusive, HT1080NT lethal 23µM, IL-1B inflam inh inactive and KB-3-1 tox inactive.
O=C(O)C(CCc1ccccc1)(Cc1ccccc1)C(=O)O was read as KB-V1 cytotox inactive, HT1080 IDH1KD tx inactive, HT1080NT lethal inconclusive, IL-1B inflam inh inactive and KB-3-1 tox inactive.
For Fc1ccccc1-c1nnc2c3ccccc3nc(N3CCOCC3)n12 the results were KB-V1 cytotox inactive, HT1080 IDH1KD tx inactive, HT1080NT lethal inactive, IL-1B inflam inh inactive and KB-3-1 tox inactive.
Screening Cn1cccc1/C=C(/C#N)c1ccc(F)cc1 returned KB-V1 cytotox inactive, HT1080 IDH1KD tx inactive, HT1080NT lethal inactive, IL-1B inflam inh inactive and KB-3-1 tox inactive.
`O=C(CN1CCN(Cc2ccc(Cl)cc2)CC1)N/N=C/c1c[nH]c2ccccc12` gave KB-V1 cytotox inactive, HT1080 IDH1KD tx inactive, HT1080NT lethal inactive, IL-1B inflam inh inactive and KB-3-1 tox inactive.
Screening COc1ccc(-n2c(C)cc(-c3csc(N)n3)c2C)cc1 returned KB-V1 cytotox inconclusive, HT1080 IDH1KD tx inactive, HT1080NT lethal inactive, IL-1B inflam inh inactive and KB-3-1 tox inconclusive.
`CC(C)n1nc(C(=O)Nc2nc3ccccc3[nH]2)c2ccccc2c1=O` gave KB-V1 cytotox inconclusive, HT1080 IDH1KD tx inactive, HT1080NT lethal inactive, IL-1B inflam inh -53 and KB-3-1 tox inactive.
`O=C(NCc1cccnc1)c1ccc(S(=O)(=O)N2CCCCC2)cc1` gave KB-V1 cytotox inactive, HT1080 IDH1KD tx inactive, HT1080NT lethal inactive, IL-1B inflam inh inactive and KB-3-1 tox inactive.
`COc1ccc(N2CCN(C(=O)CSc3nnc4c(C)cc5cc(C)ccc5n34)CC2)cc1` gave KB-V1 cytotox 5.8µM, HT1080 IDH1KD tx inactive, HT1080NT lethal inactive, IL-1B inflam inh inactive and KB-3-1 tox inactive.
Cc1ccc2[nH]c3c(N4CCN(Cc5ccccc5)CC4)ncnc3c2c1 was read as KB-V1 cytotox 12µM, HT1080 IDH1KD tx 21µM, HT1080NT lethal inconclusive, IL-1B inflam inh inconclusive and KB-3-1 tox inconclusive.
`Cc1ccccc1NC(=O)Nc1nc(C(N)C2CCCCC2)cs1` (stereo not drawn) gave KB-V1 cytotox inactive, HT1080 IDH1KD tx inconclusive, HT1080NT lethal inconclusive, IL-1B inflam inh -54 and KB-3-1 tox inactive.
Screening CCc1c(C)nc(SCC(=O)N2CCCCC2C)[nH]c1=O (stereo not drawn) returned KB-V1 cytotox inactive, HT1080 IDH1KD tx inactive, HT1080NT lethal inactive, IL-1B inflam inh inactive and KB-3-1 tox inactive.
`CS(=O)(=O)NCC(c1cccnc1)N1CCN(c2ccccc2F)CC1` (stereo not drawn) gave KB-V1 cytotox inactive, HT1080 IDH1KD tx inactive, HT1080NT lethal inactive, IL-1B inflam inh inactive and KB-3-1 tox inactive.
For Nc1ccc(CC(N)c2csc(Nc3cc(Oc4ccccc4)ncn3)n2)cc1 (stereo not drawn) the results were KB-V1 cytotox inactive, HT1080 IDH1KD tx inconclusive, HT1080NT lethal inconclusive, IL-1B inflam inh -85.3 and KB-3-1 tox inactive.
Cc1cccc(N2CCN(C(=O)c3ccncc3)CC2)c1C was read as KB-V1 cytotox 5.8µM, HT1080 IDH1KD tx 13µM, HT1080NT lethal 9.2µM, IL-1B inflam inh inactive and KB-3-1 tox 10µM.
Screening CCCCNc1c(-c2ccc(OC)c(SC(C)CC)c2)nc2ccc(Cl)cn12 (stereo not drawn) returned KB-V1 cytotox inactive, HT1080 IDH1KD tx inactive, HT1080NT lethal inactive, IL-1B inflam inh -66.2 and KB-3-1 tox inactive.
Screening CC(=O)N1CCCc2cc(S(=O)(=O)N3CCC(C)CC3)ccc21 returned KB-V1 cytotox 21µM, HT1080 IDH1KD tx inactive, HT1080NT lethal inactive, IL-1B inflam inh inactive and KB-3-1 tox inactive.
Cc1ncc(S(=O)(=O)c2ccc(Cl)cc2)c(-c2ccccc2)n1 was read as KB-V1 cytotox inactive, HT1080 IDH1KD tx inactive, HT1080NT lethal inactive, IL-1B inflam inh inactive and KB-3-1 tox inactive.
`COc1ccc2nc(C)cc(Nc3ccccc3OC)c2c1` gave KB-V1 cytotox inactive, HT1080 IDH1KD tx inactive, HT1080NT lethal inactive, IL-1B inflam inh inactive and KB-3-1 tox inactive.
Screening Cc1ccc(C)c(OCC(=O)N/N=C/c2c(C)nn(-c3ccccc3)c2Cl)c1C returned KB-V1 cytotox 8.2µM, HT1080 IDH1KD tx inactive, HT1080NT lethal inactive, IL-1B inflam inh inactive and KB-3-1 tox inconclusive.
CS(=O)(=O)Nc1cccc(C2=NN(C(=O)c3ccccc3Cl)C(c3ccccc3O)C2)c1 (stereo not drawn) was read as KB-V1 cytotox inactive, HT1080 IDH1KD tx inactive, HT1080NT lethal inactive, IL-1B inflam inh inactive and KB-3-1 tox inactive.
CCCCNc1c(-c2ccc(-c3ccc(C(C)=O)cc3)c(OC)c2)nc2cc(C)ccn12 was read as KB-V1 cytotox inconclusive, HT1080 IDH1KD tx inconclusive, HT1080NT lethal inconclusive, IL-1B inflam inh -50.7 and KB-3-1 tox inconclusive.
`O=C(CSc1nc2ccccc2s1)NCc1cc([N+](=O)[O-])ccc1O` gave KB-V1 cytotox inactive, HT1080 IDH1KD tx inactive, HT1080NT lethal inactive, IL-1B inflam inh inactive and KB-3-1 tox inactive.
`CC(C)(C)c1csc(NC(=O)Cc2cccs2)n1` gave KB-V1 cytotox inconclusive, HT1080 IDH1KD tx inactive, HT1080NT lethal inactive, IL-1B inflam inh inactive and KB-3-1 tox inactive.
Screening CCc1ccc2[nH]c(=O)c(CN(CC3CCCO3)C(=S)NCc3ccco3)cc2c1 (stereo not drawn) returned KB-V1 cytotox inactive, HT1080 IDH1KD tx inactive, HT1080NT lethal inactive, IL-1B inflam inh inconclusive and KB-3-1 tox inactive.
